Reference: paper PMC4552634, “A New Set of Chemical Starting Points with Plasmodium falciparum Transmission-Blocking Potential for Antimalarial Drug Discovery” (PLoS ONE, 2015)
About 3,200 (25%) of roughly 13,000 compounds showed an effect of 50% or more. Some of the results follow.

tested on: P. falciparum stage V gametocytes; design: BacTiter-Glo ATP luminescence viability of purified stage V gametocytes in 384-well plates, per cent inhibition versus DMSO; settings: 48 h, 5 µM; inhibitor

Row | Structure (SMILES) | % Inhibition [%]
1 | NC1CCN(Cc2ccc(-c3cccc(-c4nc5ccc(F)cc5[nH]4)c3)cc2)C1 (centres unmarked) [TCMDC-133838] | 61.76
2 | CCCCC#Cc1cnc2nc(N)[nH]c(=O)c2n1 [TCMDC-137943] | 7.746
3 | Cc1ccc(C)c(Cn2ccc3nc(N)nc(N)c32)c1 [TCMDC-137330] | 9.396
4 | CCNc1cc(C(=O)N[C@@H](Cc2ccc(Cl)cc2)[C@H](O)CNC2CCCCC2)cc(N2CCCCS2(=O)=O)c1 [TCMDC-135201] | 29.54
5 | Cl.c1ccc(CN2CCN(CCNc3c4ccccc4nc4ccccc34)CC2)cc1 [TCMDC-137571] | 58.89
6 | Cc1nc2ccc3ccc(CNc4ccc(C(=O)N[C@@H](CCC(=O)O)C(=O)N[C@@H](Cc5cccs5)C(=O)O)c(F)c4)cc3c2c(=O)[nH]1 [TCMDC-137819] | 7.673
7 | Cc1ccn2cc(-c3ccc(NC(=O)c4ccc(Br)o4)cc3)nc2c1 [TCMDC-124517] | 106.8
8 | CC(C)CNCc1ccc(-c2cccc(CNc3ccc4ncccc4c3)c2)cc1 [TCMDC-140719] | 58.47
9 | O=C(Nc1cccc(C(F)(F)F)c1)NC1CCN(c2ccnc3cc(Cl)ccc23)C1 (centres unmarked) [TCMDC-133406] | -28.21
10 | Nc1cnc(C#Cc2cc3ncnc(N(CCN4CCOCC4)c4ccc(OCc5cccc(F)c5)c(Cl)c4)c3s2)cn1 [TCMDC-134752] | 42.15
11 | COC(=O)c1cccc(CNCc2cccc(-c3ccc(-c4nc5ccccc5[nH]4)cc3)c2)c1.O=C(O)C(F)(F)F [TCMDC-132959] | -6.074
12 | CCCSc1nc2c(c(=O)n1CCc1ccccc1)C1(CCCC1)Cc1ccccc1-2 [TCMDC-123890] | -17.67
13 | CCCCCC(C)N=C(Nc1ccc([N+](=O)[O-])cc1O)Nc1ccccc1Br (stereo not drawn) [TCMDC-140073] | -48.06
14 | COc1ccc(CNCc2ccc(F)cc2)cc1-c1cccc(S(=O)(=O)NCCN2CCCC2)c1 [TCMDC-132223] | 101.2
15 | COc1ccc(CNc2nc(Nc3cccc(C#N)c3)nc(Nc3cccc(C#N)c3)n2)cc1Cl [TCMDC-138547] | 52.56
16 | COc1cc(C2C(Oc3ccccc3)C(=O)N2Cc2ccc(F)cc2)cc(OC)c1OC (stereo not drawn) [TCMDC-125396] | 72.32
17 | Cc1cc(C)cc(CC(=O)N2CCC(n3c(C)nc4ccc(C)cc43)CC2)c1 [TCMDC-124789] | 80.51
18 | COc1ccccc1C1CN(Cc2coc3ccccc3c2=O)Cc2ccccc2O1 (centres unmarked) [TCMDC-124669] | 4.679
19 | CN1CCN(CC(=O)Nc2cccc(-c3ccc(-c4nc5cc(C(F)(F)F)ccc5[nH]4)s3)c2)CC1 [TCMDC-136977] | -5.014
20 | CCOC(=O)c1ccc(-c2c(C(F)(F)F)noc2-c2cc(CC)c(OC)cc2O)o1 [TCMDC-124150] | 2.818
21 | COc1ccccc1CCNc1ncc(F)c(N[C@@H](Cc2ccccc2)C(=O)NCCc2ccccc2)n1 [TCMDC-134948] | 4.371
22 | N=C(N)NN=CC(=O)Nc1ccc(Cl)cc1 [TCMDC-137472] | 9.695
23 | CCOc1ccc(-c2nc(NC(=O)CS(=O)(=O)c3ccccc3)sc2C)cc1 [TCMDC-123524] | 43.85

Row | Structure (SMILES) | % Inhibition [%]
24 | CCCCn1c(SC(C)C)nc2c(c1=O)C1(CCCCC1)Cc1ccccc1-2 [TCMDC-123893] | -5.467
25 | CC(C)n1cc(CN2CCCC(C(=O)Nc3cccc(-c4cc5ccccc5[nH]4)c3)C2)cn1 (centres unmarked) [TCMDC-124681] | -62.3
26 | CCCCCc1cc(O)c2c(c1)OC(C)(C)CC2C1=CCN(Cc2ccccc2)CC1 (stereo not drawn) [TCMDC-131335] | -27.18
27 | Fc1cccc(Nc2nc(NCc3ccc4ccsc4c3)nc(Nc3cccc(F)c3)n2)c1 [TCMDC-135140] | 55.41
28 | NC(=O)C1CCN(Cc2ccc(-c3ccc(-c4nc5cc(F)ccc5[nH]4)cc3)cc2)CC1.O=C(O)C(F)(F)F [TCMDC-132693] | 4.411
29 | CN(C)CCn1c(=N)n(CC(O)c2ccc(Cl)c(Cl)c2)c2ccccc21 (stereo not drawn) [TCMDC-125810] | 59.92
30 | COc1ccc(-c2cnc(NCc3ccccc3)nc2)cc1CNC1CCN(C)CC1 [TCMDC-134121] | 34.84
31 | COc1cccc(CC(=O)N2CCC(n3c(C)nc4ccc(C)cc43)CC2)c1 [TCMDC-124791] | 93.69
32 | CC(=O)N(Cc1ccc(-c2ccc(CNCCc3ccccc3)cc2)cc1)C1CCN(Cc2ccccc2)CC1 [TCMDC-140530] | 41.5
33 | CN1CCN(c2nsc3ccc(-c4ccc(OCCN5CCCC5)cc4)cc23)CC1 [TCMDC-133436] | 111.5
34 | Cc1cc([N+](=O)[O-])ccc1N1CCN(CCCCNC(=O)c2ccc(NC(=O)c3ccc(Cl)cc3)cc2)CC1 [TCMDC-138261] | 16.06
35 | CN1CCC(Oc2ccc(CN3CC[C@H](NC(=O)c4ccc(Cl)c(Cl)c4)C3)cc2Cl)C1 (some centres unmarked) [TCMDC-140276] | 27.21
36 | CCCC1(NC[C@@H](O)[C@H](Cc2ccccc2)NC(=O)c2cc(NCC)cc(N3CCCCS3(=O)=O)c2)CCC1 [TCMDC-135374] | 23.04
37 | COC(=O)c1ccc2nc(-c3ccc(/C=C/C(=O)NC4CCN(Cc5ccccc5)CC4)cc3)[nH]c2c1 [TCMDC-140446] | 84.95
38 | NC(=O)c1ccccc1OCC(=O)Nc1cccc(-c2ccc(-c3nc4ccccc4[nH]3)cc2)c1 [TCMDC-132128] | 7.419
39 | O=C(O[C@H]1CN[C@H](C#Cc2cc3ncnc(Nc4ccc5c(ccn5S(=O)(=O)c5cccs5)c4)c3s2)C1)N1CCOCC1 [TCMDC-134691] | 26.92
40 | O=C(Cc1c(-c2ccccc2)[nH]c2ccccc12)NC1CCC(CN2CCC(c3c[nH]c4ccccc34)CC2)CC1 (stereo not drawn) [TCMDC-139909] | 71.88
41 | CCN(CC)CCN(Cc1ccc(-c2ccc(C#N)cc2)cc1)C(=O)Cn1c(CCc2cccc(F)c2F)nc(=O)c2ccccc21 [TCMDC-141150] | 0.7472
42 | Cn1nc(-c2ccc(NC(=O)Nc3cc(C(F)(F)F)ccc3F)cc2)c2cnc(NCCc3cnc[nH]3)nc21 [TCMDC-141621] | 12.4
43 | COc1cccc2cc(C(=O)N[C@@H](CC(C)C)C(=O)N[C@H](C=NNC(=O)OC(C)(C)C)Cc3ccccc3)oc12 [TCMDC-136073] | -20.59
44 | O=C(Nc1ccc([N+](=O)[O-])cc1O)Nc1ccccc1Oc1ccccc1 [TCMDC-139010] | -27.06
45 | COc1ccc(-c2cccc(NC(=O)c3cccc(Cl)c3)c2)cc1CNC(C)C [TCMDC-133340] | -37.98
46 | Cc1cc(SC(C)(C)C)cc2c(Cl)c(C(N)=O)cnc12 [TCMDC-135415] | 114.9

Row | Structure (SMILES) | % Inhibition [%]
47 | Cc1[nH]c2ccccc2c1CC1CCN(CC2CCN(C(=O)/C=C/c3ccc(Cl)c(Cl)c3)CC2)CC1 [TCMDC-140128] | -40.98
48 | O=C(Nc1ccc(N2CCN(C(=O)/C=C/c3ccccc3)CC2)c(Cl)c1)c1ccc([N+](=O)[O-])o1 [TCMDC-125229] | 0.8671
49 | CC(CNC1CCN(CCn2c(=O)ccc3ccc(F)cc32)CC1)c1ccccc1 (centres unmarked) [TCMDC-135136] | 3.185
50 | NC(=O)C1CCN(Cc2cccc(-c3ccc(-c4nc5ccc(C(F)(F)F)cc5[nH]4)cc3)c2)CC1 [TCMDC-132691] | -22.66
51 | C[C@H](NC(=O)[C@H](Cc1ccccc1)NC(=O)OC(C)(C)C)C(=O)N[C@@H](CC1CCCCC1)C(O)CN (stereo partly drawn) [TCMDC-137178] | -9.62
52 | CC(C)c1ccc(O)cc1Nc1ccnc2ccc(C(F)(F)F)cc12 [TCMDC-138278] | -32.37
53 | O=c1cc(NCCC(CNCc2ccc(Br)o2)NCc2cc(Br)cc(Br)c2)[nH]c2ccccc12 (centres unmarked) [TCMDC-140348] | 17.71
54 | O=C(NC1CCCC1)c1cc2c(=O)n3ccccc3nc2nc1NCCc1ccccc1 [TCMDC-125350] | 42.55
55 | O=C(NCCN1CCN(S(=O)(=O)c2ccc(OC3CCNCC3)c(Br)c2)CC1)c1ccc(Cl)c(Cl)c1 [TCMDC-141153] | 84.33
56 | O=C(Nc1cccc(-c2nn3ccccc3c2-c2ccnc(Nc3cccc(N4CCCC4=O)c3)n2)c1)c1cc(F)ccc1F [TCMDC-135850] | 10.23
57 | COc1ccc(Cn2c(Nc3cccc(C(F)(F)F)c3)nc3cc(C(=O)NCCN4CCCC4)cnc32)cc1Cl [TCMDC-138555] | 60.89
58 | CC1(C)N=C(N)N=C(N)N1OCCOc1ccc2ccccc2c1 [TCMDC-131609] | -8.756
59 | COc1ccc2c(NN=Cc3cccnc3)ccnc2c1 [TCMDC-142029] | 1.197
60 | CCCN(CC(=O)NCCc1ccccc1)c1ccc(C#N)c2ccccc12 [TCMDC-135545] | -10.84
61 | O=S(=O)(Nc1cccc(CCN2CCCCC2CCN2CCCC2)c1)c1cccc2ccccc12 (centres unmarked) [TCMDC-134092] | 40.53
62 | COc1ccc(CCON2C(N)=NC(N)=NC2(C)C)cc1OC [TCMDC-131738] | -1.929
63 | Cc1cnc(CN(Cc2ccc(-c3ccc(CNCCc4ccc(S(C)(=O)=O)cc4)cn3)cc2)C(=O)c2nn(-c3ccccc3)nc2C)cn1 [TCMDC-141522] | -18.48
64 | COc1cc2nc(Cl)nc(Nc3ccncc3)c2cc1OC [TCMDC-123606] | 31.62
65 | Cn1c(-c2ccccc2)cc2c3c(=O)cc(C(F)(F)F)[nH]c3ccc21 [TCMDC-123876] | 31.04
66 | CC(C)c1ccc(-c2nc3ncc(Cl)cc3[nH]2)cc1 [TCMDC-125093] | 64.2
67 | CC(C)CNc1c2c(nc3cnn(-c4c5c(nc6cn[nH]c46)CCCC5)c13)CCCC2 [TCMDC-131555] | -4.273
68 | COc1ccc2[nH]c(C(=O)Nc3cccc(-c4ccc(CN(C)C)cc4)c3)cc2c1 [TCMDC-134283] | -4.108
